Inconclusive results are not listed. A call without a number means that no potency is given here. The source made the active and inactive calls. Calls follow the shape of the dose curve; as a rule, active = well fitted inhibition curve with a large enough effect; inconclusive = small, poorly fitted or top-dose-only effect; inactive = flat fitted curve, though single readings scatter.
These compounds were tested against Calcium and integrin-binding protein 1 (Homo sapiens) (UniProt Q99828) (assay: Primary qHTS for Identification of Calcium Integrin Binding Protein 1 (CIB1) Competitor (AID 1508620;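 also: GST tagged CIB1 binding a fluorescein labelled alphaIIb integrin peptide tracer; top concentration of the series differs between compounds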)). Conditions: CIB1-GST / FITC-alphaIIb peptide fluorescence polarization; series mostly up to 114 µM.
Calcium and integrin-binding protein 1 (Homo sapiens), sequence (Q99828 whole entry, looked up): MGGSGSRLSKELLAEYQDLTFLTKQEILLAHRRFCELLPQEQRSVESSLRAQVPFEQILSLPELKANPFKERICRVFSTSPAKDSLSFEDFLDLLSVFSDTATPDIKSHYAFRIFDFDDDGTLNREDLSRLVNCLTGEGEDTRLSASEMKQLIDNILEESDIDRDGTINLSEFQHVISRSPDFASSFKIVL
Procedure, shortened: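 Fluorescence polarization competition: CIB1-GST (1 uM final) preincubated with compound 15 min at room temperature, then FITC-labeled alphaIIb peptide (100 nM final) added for another 15 min. Polarization read at Ex 480/Em 540.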
`CCOc1ccc(CCNC(=O)C2CCCCC2)cc1OCC` was tested, and the Potency was “inactive”. In the case of `Clc1cccc(-c2nc(-c3ccc(-c4nn[nH]n4)cc3)no2)c1`, the Potency is reported as “inactive”. For `Fc1cc(Nc2nc(-c3ccncc3)nc3ccccc23)ccc1-c1cccnc1`, the Potency was “inactive”. `Cn1ccc2cc(-c3ccc4ncnc(NCc5cccc(F)c5)c4c3)ccc21` was tested, and the Potency was “inactive”. For `COc1ccc(-c2nc3ccc(Cl)cc3c(=O)n2Cc2ccccc2)cc1COc1ccc(NC(C)=O)cc1`, the Potency was “inactive”. With `O=[S+]([O-])(Nc1ccc(N2CCNCC2)cc1)c1ccc(NCc2cccc(Cl)c2O)cc1` the Potency was “inactive”. With `N#Cc1ccccc1S(=O)(=O)N1CCN(S(=O)(=O)c2ccc3c(c2)OCCO3)CC1` the Potency was “inactive”. `O=C(OCC#CCSc1nnc(-c2cccc3ccccc23)o1)c1ccc(F)cc1` was tested, and the Potency was “inactive”. In the case of `N#Cc1ccc(-c2csc(N3CCC(C(N)=O)CC3)n2)cc1`, the Potency is reported as “inactive”. `N#Cc1nc(NCC(F)F)c2ncn(-c3cccc(Cl)c3)c2n1` was tested, and the Potency was “inactive”. With `O=c1c2ccccc2nc2sc(Nc3cccc(Br)c3)nn12` the Potency was “inactive”. With `CC(=O)Nc1sc2c(c1-c1nc(-c3ccccc3)cs1)CCN(C(C)C)C2` the Potency was “inactive”. In the case of `O=C(c1ccc2c(c1)ncn2-c1ccc(Cl)cc1)N1CCCCC1`, the Potency is reported as “inactive”. In the case of `O=c1c2ccccc2nc2sc(Nc3cccc(-c4ccncc4)c3)nn12`, the Potency is reported as “inactive”. For `O=C(c1c(F)cccc1F)N1CCN(S(=O)(=O)c2ccc3c(c2)OCCO3)CC1`, the Potency was “inactive”. In the case of `CC(C)Oc1cccc(-c2cnc(N3CCC(C(N)=O)CC3)s2)c1`, the Potency is reported as “inactive”. `[O-][n+]1onc(-c2ccccc2)c1CO` was tested, and the Potency was “inactive”. `CNc1nc(C#N)c(-c2cccc3ccccc23)o1` was tested, and the Potency was “inactive”. With `Brc1ccc(-c2csc(N3CCC(c4nn[nH]n4)CC3)n2)cc1` the Potency was “inactive”. `COc1ccc(-c2nnc3n2N=C(c2ccc(OC)cc2OC)CS3)cc1` was tested, and the Potency was “inactive”. For `CC(Nc1nc(-c2ccccc2C(F)(F)F)nc2ccccc12)c1ccc(-c2cccc(C(F)(F)F)c2)cc1` (stereo not given), the Potency was “inactive”. `COc1cccc(C2c3c(ncn(-c4cccc(Cl)c4)c3=N)Oc3ccc4ccccc4c32)c1` (stereo not given) was tested, and the Potency was “inactive”. For `O=C1N/C(=C\c2ccco2)C(=O)N1Cc1ccc(F)cc1`, the Potency was “inactive”. For `Cc1cccc(CNc2ccnc(-c3cccc4ccccc34)n2)c1`, the Potency was “inactive”. In the case of `O=C(/C=C/c1ccccc1Cl)Nc1cccc([S+](=O)([O-])Nc2ccccc2F)c1`, the Potency is reported as “inactive”. With `O=C(NCc1nnc(-c2cc3ccccc3[nH]2)o1)c1ccccc1` the Potency was “inactive”. In the case of `O=C(Nc1ncc(Cc2ccc(C(F)(F)F)cc2)s1)c1cccc(-c2ccccc2)c1`, the Potency is reported as “inactive”. `Cc1ccc(NS(=O)(=O)c2cccc(C(=O)O)c2)cc1C` was tested, and the Potency was “inactive”. `Cc1ccccc1-c1nnc(NC(=O)Nc2ccc3ccccc3c2)s1` was tested, and the Potency was “inactive”. For `O=C(Nc1ncc(-c2ccccc2)s1)c1ccc(-c2cccc([N+](=O)[O-])c2)o1`, the Potency was “inactive”. `Cc1noc(C)c1-c1ccc2ncnc(NC(C)c3ccco3)c2c1` (stereo not given) was tested, and the Potency was “inactive”. With `CCOC(=O)c1nc(NCc2ccccc2)sc1C` the Potency was “inactive”. For `Oc1ccc(CNc2cccc(F)c2)c2cccnc12`, the Potency was “inactive”. For `Cc1ccccc1N(C)C1=N[S+](=O)([O-])c2ccccc21`, the Potency was “inactive”. In the case of `N#Cc1c(-c2cccc(O)c2)no[n+]1[O-]`, the Potency is reported as “inactive”. For `Cc1cc2c(s1)c1cnn(Cc3c(F)cccc3C(F)(F)F)c(=O)c1n2C`, the Potency was “inactive”. With `Fc1ccc(-c2c(P(=S)(c3ccccc3)c3ccccc3)n3ccccc3[n+]2C/C=C/c2ccccc2)cc1` the Potency was “inactive”. `N#Cc1c(-c2ccc(Cl)cc2)no[n+]1[O-]` was tested, and the Potency was “inactive”. For `Cn1c2cc(B(O)O)sc2c2cnn(Cc3ccccc3F)c(=O)c21`, the Potency was “inactive”. For `CC(=O)Nc1sc2c(c1-c1ccc3nonc3c1)CCNC2`, the Potency was “inactive”.

Source: PubChem BioAssay (NCATS)
